Hits are enriched below; roughly 1.6% of the tested compounds scored in any of these assays.
HTR5A inv ctr: HTR5A inverse agonists in luminescence cell assay, primary screen, counter-screen for OPRM1-OPRD1 heterodimer inverse agonist project, full-deck HTS; HTR5A cell line, inverse agonism; 340,000 compounds, 0.083% hits; inhibition, % at 9.3 µM; in the data active means inhibition mostly above about 23%, no sharp cut-off; inactive means mostly below about 18%;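 further: 0% = cells with DMSO and 100% = no-cell wells with DMSO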
Target sequence (P47898 whole entry, looked up): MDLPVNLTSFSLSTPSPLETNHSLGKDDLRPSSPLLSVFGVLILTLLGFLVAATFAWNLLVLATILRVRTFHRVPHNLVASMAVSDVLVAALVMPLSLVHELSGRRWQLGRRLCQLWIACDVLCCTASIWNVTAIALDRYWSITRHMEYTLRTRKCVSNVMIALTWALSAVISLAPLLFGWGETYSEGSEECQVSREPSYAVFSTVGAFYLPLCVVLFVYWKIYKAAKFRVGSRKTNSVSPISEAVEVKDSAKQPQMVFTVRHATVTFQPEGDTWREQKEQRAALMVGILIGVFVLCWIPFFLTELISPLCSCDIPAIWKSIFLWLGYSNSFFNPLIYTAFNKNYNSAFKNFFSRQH
OPRM1-OPRD1 ag: agonists of OPRM1-OPRD1 heterodimerization, primary screen, cell-based, luminescence | Mu-type opioid receptor (Homo sapiens) + Delta-type opioid receptor (Homo sapiens), … | cells | activation, % at 9.3 µM | 340,000 compounds, 0.3% hits | AID 504326, 2011; in the data active means activation above about 18%;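 further: 0% = vehicle-treated cells and 100% = reference agonist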
NALP1 yeast inh: NALP1 inflammasome inhibitors in reconstituted yeast, colorimetric, S. cerevisiae, triplicate retest; inhibition, % at 10 µM; S. cerevisiae NALP1/ASC/caspase-1 growth, X-gal OD620, 72 h; 280,000 compounds, 0.61% hits; in the data active means inhibition mostly above about 24%, no sharp cut-off; inactive means mostly below about 32%
PolyA inh: polyadenylation inhibitors in yeast reporter cells, primary screen, luminescence, S. cerevisiae; S. cerevisiae SKY197-pL101 polyadenylation reporter, beta-gal luminescence; efflux-impaired pdr1/pdr3 knockout yeast; score 100 = 6 SD above DMSO; activity score, % at 12 µM; 300,000 compounds, 0.02% hits; AID 1875, 2009;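 active means lowest replicate activity score at least 50, where 100 means six control SD above control mean; inconclusive means lowest score under 50 but half or more replicates reach 50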;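 further: yeast exposed to compound for 9 h at 30 °C; higher score means more reporter readthrough which indicates perturbed polyadenylation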
OPRM1-OPRD1 inv: inverse agonists of MOR-DOR heterodimerization, primary screen, cell-based, luminescence | Mu-type opioid receptor (Homo sapiens) + Delta-type opioid receptor (Homo sapiens), … | inhibition, % at 9.3 µM | 340,000 compounds, 0.21% hits | cell-based MOR-DOR heterodimer luminescence, inverse agonism | AID 504357, 2011; in the data active means inhibition above about 22%, passing the limit was not always enough;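 further: 0% = cells with DMSO and 100% = wells without cells with DMSO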
HTR5A ag ctr: HTR5A agonists in luminescence cell assay, primary screen, counter-screen for OPRM1-OPRD1 heterodimer agonist project, full-deck HTS; 5-hydroxytryptamine receptor 5A (Homo sapiens), P47898; cell-based; activation, % at 9.3 µM; 340,000 compounds, 0.61% hits; AID 504692, 2011; in the data active means activation mostly above about 9.5%, no sharp cut-off; inactive means mostly below about 7.6%;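 further: 0% = cells with vehicle only and 100% = reference agonist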
Numbers without * were called inactive; ? = inconclusive; nt = no result given.

SMILES | HTR5A inv ctr | OPRM1-OPRD1 ag | NALP1 yeast inh | PolyA inh | OPRM1-OPRD1 inv | HTR5A ag ctr
O=C(NC1CCC(O)CC1)c1cccnc1Sc1ccccc1Cl (stereo unspecified) | -9 | -4 | 7 | -8 | 19 | 4
O=C1C=CC(=O)N1CCCCCCN1C(=O)C=CC1=O | nt | nt | 112* | nt | nt | nt
COc1ccc(CC(=O)OCC(=O)Nc2cccc(Cl)c2)cc1 | -1 | 0 | 13 | -6 | 1 | 0
CC1CCCCC12NC(=O)N(CC(=O)Nc1ccccc1-c1ccccc1)C2=O (stereo unspecified) | -9 | 1 | 37* | 24 | -4 | 3
C=CCN(CC=C)C(=S)NC(=O)c1ccc(OC)cc1 | -6 | -1 | 24 | -7 | 3 | 4
CCCCCn1c(=O)[nH]c2cc(C(=O)NCCCN3CCC(C)CC3)ccc2c1=O | -22 | 1 | 32* | -5 | -3 | 0
O=Cc1cnc(N2CCN(c3ccccc3)CC2)s1 | -30 | -3 | 39* | 0 | 15 | 1
COc1ccc(CNCCC(c2ccccc2)c2ccc3c(c2)OCO3)cc1 (stereo unspecified) | -11 | 15 | 27* | -17 | -85 | 6
CN(CCc1ccccc1)C1CCCN(S(=O)(=O)c2cccc(F)c2)C1 (stereo unspecified) | -9 | -1 | 24 | 23 | 7 | 2
CN(CC(=O)Nc1ccc(F)cc1)CC(=O)N1CCCCCC1 | -2 | 0 | nt | nt | 0 | 1
CC(C)(OC(=O)c1ccc(F)cc1)c1cc2ccccc2c(=O)o1 | 20 | 0 | nt | nt | -2 | -8
Cc1cc(C)cc(NC(=O)Nc2ccc3c(c2)CCC3)c1 | 3 | 2 | 6 | 1 | -15 | -4
CCOC(=O)Cc1csc(NC(=O)Cc2ccc(Br)cc2)n1 | -8 | 0 | 35* | 11 | 1 | -5
Cc1ccccc1-n1c(SCc2cccc(F)c2)nc2[nH]ncc2c1=O | -48 | 1 | 34 | 0 | -4 | 14*
COc1cc(C(=O)NCCNc2nc3ccc(C)cc3cc2C#N)cc(OC)c1OC | 3 | -1 | 3 | 6 | 7 | -1
CCOc1ccc(CCNC(=O)c2ccc(F)c(S(=O)(=O)N3CCOCC3)c2)cc1OCC | 9 | -1 | 14 | 2 | 6 | 11*
O=C(O)c1ccc(NC(=O)c2cccc(NC(=O)c3cccs3)c2)cc1 | -1 | -3 | 36* | -7 | 13 | -2
Cc1cccc2c1-c1sc(C(=O)Nc3cccnc3)cc1CO2 | -26 | 4 | 25 | -14 | -19 | 11*
Cc1ccc2nc3c(c(Nc4ccc(O)cc4)c2c1)CCC3 | -11 | -1 | 16 | -9 | 3 | 3
O=C(O)c1ccc2c(=O)[nH]c(CN3CCOCC3)nc2c1 | -25 | -2 | 7 | -11 | 12 | 10
COC(=O)c1c(NC(=O)CSc2ncn[nH]2)sc(C)c1C | -32 | 1 | nt | 4 | -4 | 13*
O=C(Cn1cc(C(F)(F)F)ccc1=O)N/N=C/c1ccc(Cl)cc1 | 16 | 3 | 7 | 1 | -17 | 0
CCn1c(SCC(=O)Nc2cccc(OC)c2)nc2ccccc2c1=O | 4 | -1 | 4 | 23 | 5 | -1
Cc1nn(C(C)C(=O)N2CCOCC2)c(C)c1[N+](=O)[O-] (stereo unspecified) | 0 | 0 | 24 | 0 | 0 | 0
O=C(c1ccccc1Cl)N1N=C(c2cccs2)CC1c1cccc(O)c1 (stereo unspecified) | -1 | -2 | -1 | 20 | 12 | 11*
Cc1ccc(-c2noc(CN3CCCCC3)n2)cc1 | 14 | 1 | 22 | 16 | -3 | -5
CC[C@]12c3[nH]c4cc(-c5ccco5)ccc4c3CCN1C(=O)[C@@H](CC(=O)NCc1ccco1)C[C@@H]2C(=O)N1CCN(C(=O)C2CC2)CC1 | -15 | -1 | nt | nt | 6 | 4.4*
CCN1CCCC1CNS(=O)(=O)c1ccc(Cl)c(C(F)(F)F)c1 (stereo unspecified) | 22 | -3 | 9 | 3 | 14 | 13*
